Test results reported in PubChem BioAssay (EPA / NIEHS).
The source made the active and inactive calls. Rule for the calls: active = hit-call score of the fitted dose curve at least 0.9, where 1 is the maximum; inactive = score below 0.9.

Experiments:
Details in all cases: mRNA level, 48 h; actives raise or lower the signal
[1] = read-out: CYP4A11 (gene 1579); experiment: LTEA_HepaRG_CYP4A11: Life Technologies and Expression Analysis (LTEA) Assay for CYP4A11 using HepaRG (AID 2283486)
Summary of the method: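 Differentiated HepaRG cells, 48 h after plating, exposed in duplicate for 48 h to 8 half-log concentrations up to 100 uM in 0.5% DMSO in serum-free induction medium. CYP4A11 mRNA measured by TaqMan qRT-PCR, normalized to ACTB, GAPDH and POLR2A.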

[2] = read-out: Cytochrome P450 3A4 (Homo sapiens) (UniProt P08684); experiment: LTEA_HepaRG_CYP3A4: Life Technologies and Expression Analysis (LTEA) Assay for CYP3A4 using HepaRG (AID 2283487)
Summary of the method: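 HepaRG, 48 h exposure, 8-pt CRC from 100 uM (half-log), 0.5% DMSO, duplicates; serum-free induction medium. Readout: CYP3A4 mRNA, qRT-PCR, ACTB/GAPDH/POLR2A normalization. Bidirectional fit vs DMSO.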

[3] = read-out: DNA damage-inducible transcript 3 (DDIT3), DDIT3 (gene 1649); experiment: LTEA_HepaRG_DDIT3: Life Technologies and Expression Analysis (LTEA) Assay for DNA damage-inducible transcript 3 (DDIT3) using HepaRG (AID 2283488)
Summary of the method: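 Cells are human HepaRG liver cells treated for 48 h with eight half-log concentrations up to 100 uM in 0.5% DMSO. Transcript levels come from qRT-PCR normalized to three housekeeping genes, with activity fitted in both directions relative to vehicle.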

[4] = read-out: Early growth response protein 1 (EGR1) transcription factor, EGR1 (gene 1958); experiment: LTEA_HepaRG_EGR1: Life Technologies and Expression Analysis (LTEA) Assay for Early growth response protein 1 (EGR1) transcription factor using HepaRG (AID 2283490)
Summary of the method: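 EGR1 transcript levels quantified by qRT-PCR (Fluidigm arrays) against three housekeeping genes after 48 h chemical exposure of HepaRG cells. Eight-point half-log series topping at 100 uM, 0.5% DMSO vehicle, analyzed for gain or loss.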

[5] = read-out: Ezrin (EZR), EZR (gene 7430); experiment: LTEA_HepaRG_EZR: Life Technologies and Expression Analysis (LTEA) Assay for Ezrin (EZR) using HepaRG (AID 2283491)
Summary of the method: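 Read-out is EZR transcript level by qRT-PCR, normalized to three housekeeping genes and fitted bidirectionally against the DMSO control. Human HepaRG cells received test chemicals for 48 h at eight half-log concentrations up to 100 uM in 0.5% DMSO.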

[6] = read-out: Cytochrome P450 3A7 (Homo sapiens) (UniProt P24462); experiment: LTEA_HepaRG_CYP3A7: Life Technologies and Expression Analysis (LTEA) Assay for CYP3A7 using HepaRG (AID 2283492)
Summary of the method: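 Differentiated HepaRG cells in serum-free induction medium exposed 48 h in duplicate to 8-point half-log series from 100 uM top in 0.5% DMSO. CYP3A7 mRNA by qRT-PCR, normalized to ACTB/GAPDH/POLR2A, bidirectional fit versus DMSO.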

[7] = read-out: CYP3A5 (gene 1577); experiment: LTEA_HepaRG_CYP3A5: Life Technologies and Expression Analysis (LTEA) Assay for CYP3A5 using HepaRG (AID 2283493)
Summary of the method: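 Human HepaRG hepatic cells receive 48 h chemical treatment at eight concentrations (half-log steps from 100 uM) in 0.5% DMSO. Expression of CYP3A5 is quantified by Fluidigm qRT-PCR and normalized to three reference genes.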

[8] = read-out: Fatty Acid-Binding Protein 1 (FABP1), FABP1 (gene 2168); experiment: LTEA_HepaRG_FABP1: Life Technologies and Expression Analysis (LTEA) Assay for Fatty Acid-Binding Protein 1 (FABP1) using HepaRG (AID 2283494)
Summary of the method: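 FABP1 expression by TaqMan qRT-PCR, normalised to three housekeeping genes, in HepaRG cells after 48 h chemical treatment. Eight-point half-log series topping at 100 uM in 0.5% DMSO, duplicates; gain or loss fitted relative to vehicle.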

[9] = read-out: Glutathione S-Transferase (GSTA2), GSTA2 (gene 2939); experiment: LTEA_HepaRG_GSTA2: Life Technologies and Expression Analysis (LTEA) Assay for Glutathione S-Transferase (GSTA2) using HepaRG (AID 2283497)
Summary of the method: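 GSTA2 transcript levels came from Fluidigm TaqMan qRT-PCR normalized to three housekeeping genes, fitted in both directions against DMSO. HepaRG cultures received chemicals for 48 h in serum-free induction medium (0.5% DMSO), 8 half-log concentrations up to 100 uM, duplicate.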

[10] = read-out: Glutamate-cysteine ligase catalytic (GCLC), GCLC (gene 2729); experiment: LTEA_HepaRG_GCLC: Life Technologies and Expression Analysis (LTEA) Assay for Glutamate-cysteine ligase catalytic (GCLC) using HepaRG (AID 2283498)
Summary of the method: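 Expression by TaqMan qRT-PCR, normalized to three housekeeping genes (ACTB, GAPDH, POLR2A), with up- or down-regulation fitted against DMSO. HepaRG cells dosed in duplicate for 48 h with 8 half-log concentrations up to 100 uM, vehicle 0.5% DMSO.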

[11] = read-out: growth arrest and DNA damage 45 (GADD45G), GADD45G (gene 10912); experiment: LTEA_HepaRG_GADD45G: Life Technologies and Expression Analysis (LTEA) Assay for growth arrest and DNA damage 45 (GADD45G) using HepaRG (AID 2283499)
Summary of the method: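 Differentiated human HepaRG cells, 48 h post-plating, exposed 48 h in serum-free induction medium to 8 half-log concentrations (top 100 uM, 0.5% DMSO) in duplicate. GADD45G mRNA measured by Fluidigm TaqMan qRT-PCR, normalized to ACTB, GAPDH, POLR2A; bidirectional fit versus DMSO.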

[12] = read-out: Glutamate-cysteine ligase regulatory (GCLM), GCLM (gene 2730); experiment: LTEA_HepaRG_GCLM: Life Technologies and Expression Analysis (LTEA) Assay for Glutamate-cysteine ligase regulatory (GCLM) using HepaRG (AID 2283500)
Summary of the method: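 Endpoint is GCLM transcript level by qRT-PCR, normalized to three housekeeping genes, after 48 h chemical exposure of human HepaRG cells (0.5% DMSO vehicle, top 100 uM, half-log dilutions). Fitting was bidirectional relative to DMSO.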

[13] = read-out: Glutathione S-transferase M3 (GSTM3), GSTM3 (gene 2947); experiment: LTEA_HepaRG_GSTM3: Life Technologies and Expression Analysis (LTEA) Assay for Glutathione S-transferase M3 (GSTM3) using HepaRG (AID 2283501)
Summary of the method: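 Differentiated human HepaRG cells were exposed in duplicate for 48 h in serum-free induction medium, 8 points from 100 uM top in half-log steps, 0.5% DMSO. GSTM3 mRNA was measured by TaqMan qRT-PCR, normalized to ACTB, GAPDH and POLR2A; bidirectional fit versus DMSO.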

[14] = read-out: Heat shock 70 kDa protein 1 (HSPA1A), gene 3303; experiment: LTEA_HepaRG_HSPA1A: Life Technologies and Expression Analysis (LTEA) Assay for Heat shock 70 kDa protein 1 (HSPA1A) using HepaRG (AID 2283502)
Summary of the method: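 Cells were plated and cultured for 48 h, then switched to serum-free induction medium. Chemicals were added at eight half-log concentrations up to 100 uM for 48 h. RNA was then isolated and HSPA1A measured by qRT-PCR with bidirectional curve fitting against DMSO.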

[15] = read-out: Hypoxia-inducible factor 1-alpha (Homo sapiens) (UniProt Q16665); experiment: LTEA_HepaRG_HIF1A: Life Technologies and Expression Analysis (LTEA) Assay for Hypoxia-inducible factor 1 (HIF1A) Trancription factor using HepaRG (AID 2283503)
Summary of the method: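 HIF1A transcript level read by qRT-PCR (ACTB, GAPDH, POLR2A normalization) after 48 h chemical exposure of HepaRG cultures. Eight half-log concentrations, top 100 uM, 0.5% DMSO vehicle, duplicates; bidirectional curve fit against DMSO baseline.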

[16] = read-out: 3-Hydroxy-3-Methylglutaryl-CoA Synthase 2 (HMGCS2), HMGCS2 (gene 3158); experiment: LTEA_HepaRG_HMGCS2: Life Technologies and Expression Analysis (LTEA) Assay for 3-Hydroxy-3-Methylglutaryl-CoA Synthase 2 (HMGCS2) using HepaRG (AID 2283504)
Summary of the method: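 Human HepaRG cells in serum-free induction medium were exposed in duplicate for 48 h to 8-point half-log series from 100 uM top in 0.5% DMSO. HMGCS2 mRNA measured by TaqMan qRT-PCR, normalised to ACTB, GAPDH, POLR2A; bidirectional fit versus DMSO.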

[17] = read-out: HGF (gene 3082); experiment: LTEA_HepaRG_HGF: Life Technologies and Expression Analysis (LTEA) Assay for Hepatocyte Growth Facto (HGF) using HepaRG (AID 2283505)
Summary of the method: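 Differentiated HepaRG cells in serum-free induction medium exposed 48 h in duplicate, 8 half-log concentrations from 100 uM in 0.5% DMSO. HGF mRNA by qRT-PCR, normalised to ACTB, GAPDH, POLR2A; bidirectional fitting.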

[18] = read-out: Pro-epidermal growth factor (Homo sapiens) (UniProt P01133); experiment: LTEA_HepaRG_EGF: Life Technologies and Expression Analysis (LTEA) Assay for Epidermal growth factor (EGF) using HepaRG (AID 2283489)
Summary of the method: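 HepaRG cells (~100,000/well, 48 h pre-culture) exposed in duplicate for 48 h in serum-free induction medium to 8 half-log concentrations up to 100 uM in 0.5% DMSO. EGF mRNA by qRT-PCR, normalized to ACTB/GAPDH/POLR2A; bidirectional fit versus DMSO.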

[19] = read-out: Cytochrome P450 4A22 (Homo sapiens) (UniProt Q5TCH4); experiment: LTEA_HepaRG_CYP4A22: Life Technologies and Expression Analysis (LTEA) Assay for Cytochrome P450 4A22 (CYP4A22) using HepaRG (AID 2283495)
Summary of the method: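 Differentiated HepaRG cells in serum-free induction medium exposed 48 h in duplicate to eight half-log concentrations up to 100 uM in 0.5% DMSO. CYP4A22 mRNA quantified by TaqMan qRT-PCR, normalized to ACTB, GAPDH and POLR2A; bidirectional fit versus DMSO.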

[20] = read-out: Cytochrome P450 7A1 (Homo sapiens) (UniProt P22680); experiment: LTEA_HepaRG_CYP7A1: Life Technologies and Expression Analysis (LTEA) Assay for Cytochrome P450 7A1 (CYP7A1) using HepaRG (AID 2283496)
Summary of the method: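 HepaRG, 48 h exposure, 8-pt half-log series from 100 uM, 0.5% DMSO vehicle, duplicates. Readout: TaqMan qRT-PCR mRNA vs three housekeeping genes; bidirectional curve fit against DMSO baseline.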

Measured: AC50

Hypoxia-inducible factor 1-alpha (Homo sapiens), sequence (Q16665 whole entry, looked up): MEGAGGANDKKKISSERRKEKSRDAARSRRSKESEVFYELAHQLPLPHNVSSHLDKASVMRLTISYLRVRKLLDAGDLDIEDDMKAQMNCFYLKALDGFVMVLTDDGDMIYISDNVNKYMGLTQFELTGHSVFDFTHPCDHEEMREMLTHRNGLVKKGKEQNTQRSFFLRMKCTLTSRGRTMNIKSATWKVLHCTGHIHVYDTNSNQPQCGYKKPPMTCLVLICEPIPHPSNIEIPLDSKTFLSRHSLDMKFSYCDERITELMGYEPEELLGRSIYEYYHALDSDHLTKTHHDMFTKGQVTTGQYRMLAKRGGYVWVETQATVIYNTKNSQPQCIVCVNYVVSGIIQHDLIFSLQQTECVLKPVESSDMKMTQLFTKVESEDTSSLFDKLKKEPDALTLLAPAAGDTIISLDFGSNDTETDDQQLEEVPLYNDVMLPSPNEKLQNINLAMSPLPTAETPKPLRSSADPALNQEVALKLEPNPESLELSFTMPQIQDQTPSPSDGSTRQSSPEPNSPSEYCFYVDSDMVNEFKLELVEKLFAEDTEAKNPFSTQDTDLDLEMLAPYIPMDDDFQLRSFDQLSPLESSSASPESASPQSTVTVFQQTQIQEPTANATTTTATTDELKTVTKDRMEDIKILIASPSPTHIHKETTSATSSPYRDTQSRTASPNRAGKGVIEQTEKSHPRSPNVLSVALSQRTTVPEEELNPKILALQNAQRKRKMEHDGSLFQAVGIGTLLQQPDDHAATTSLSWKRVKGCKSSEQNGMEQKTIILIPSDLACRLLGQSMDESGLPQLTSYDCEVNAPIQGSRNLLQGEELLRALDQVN
Cytochrome P450 3A7 (Homo sapiens), sequence (P24462 whole entry, looked up): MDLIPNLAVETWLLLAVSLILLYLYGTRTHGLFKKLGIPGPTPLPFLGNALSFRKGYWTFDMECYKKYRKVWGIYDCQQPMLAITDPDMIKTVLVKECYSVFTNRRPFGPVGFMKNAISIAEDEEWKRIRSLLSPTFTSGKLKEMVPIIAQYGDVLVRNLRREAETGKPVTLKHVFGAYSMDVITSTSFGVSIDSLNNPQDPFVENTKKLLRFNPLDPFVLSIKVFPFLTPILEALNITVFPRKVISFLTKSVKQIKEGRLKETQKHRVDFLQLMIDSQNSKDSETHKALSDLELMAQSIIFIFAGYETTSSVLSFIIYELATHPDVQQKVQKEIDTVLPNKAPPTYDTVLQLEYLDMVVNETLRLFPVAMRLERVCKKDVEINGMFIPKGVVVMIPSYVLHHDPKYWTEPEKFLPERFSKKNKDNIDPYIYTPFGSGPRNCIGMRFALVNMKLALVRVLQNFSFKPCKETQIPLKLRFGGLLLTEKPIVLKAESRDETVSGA
Cytochrome P450 3A4 (Homo sapiens), sequence (P08684 whole entry, looked up): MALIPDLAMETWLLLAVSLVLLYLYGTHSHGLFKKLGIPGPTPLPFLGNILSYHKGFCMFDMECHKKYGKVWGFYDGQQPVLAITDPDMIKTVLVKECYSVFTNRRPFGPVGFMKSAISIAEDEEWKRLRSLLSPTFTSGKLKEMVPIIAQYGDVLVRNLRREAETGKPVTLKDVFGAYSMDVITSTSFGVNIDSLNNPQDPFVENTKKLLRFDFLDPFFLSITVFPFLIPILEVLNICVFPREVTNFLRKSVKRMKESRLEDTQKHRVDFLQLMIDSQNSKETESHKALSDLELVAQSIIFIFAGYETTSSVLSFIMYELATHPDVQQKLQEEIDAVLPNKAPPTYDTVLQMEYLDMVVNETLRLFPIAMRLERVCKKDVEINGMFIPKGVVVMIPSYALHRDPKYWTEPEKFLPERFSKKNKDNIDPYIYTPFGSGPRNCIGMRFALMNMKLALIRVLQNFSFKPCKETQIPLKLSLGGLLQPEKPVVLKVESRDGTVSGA

[O-][Cl+]O
not listed: [18] | [19] | [20]
inactive: all other assays above

CN(C)c1ccc(C(=O)c2ccc(N(C)C)cc2)cc1
active: [1] 50 µM | [8] 50 µM | [19] 50 µM
not listed: [2]
inactive: all other assays above

CS(=O)(=O)NC(=O)c1cc(Oc2ccc(C(F)(F)F)cc2Cl)ccc1[N+](=O)[O-]
active: [1] 2.84 µM | [2] 1.23 µM | [6] 4.43 µM | [16] 7.76 µM
inactive: all other assays above
